# KB-3-1 cytotox – KB-3-1 parental cell cytotoxicity; KB-3-1 viability, CellTiter-Glo ATP luminescence, 72 h; Potency, µM (titrated, usually from 46.1 µM), actives largely listed as cytotoxic; 1.4% of 400,000 active; AID 1347075; further: potency means the concentration at half of the fitted maximal effect; on the % scale 0 is the no-effect control and ±100 the full control effect; nearly all actives have a fitted effect of over 60% in size
#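 Screening of KB-3-1 cells (DMEM, 10% FBS, phenol-red free) ran from lowest to highest compound concentration; after 72 h at 37 °C viability was read luminescently and curves fitted.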
# KCNH2 3.1 inh – KCNH2 3.1 (human) potassium channel inhibition. 0.95% of 340,000 active. U2OS KCNH2 3.1, thallium flux FluxOr; hits give low values. activity change, % (tested at about 1.8 µM);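 active means maximum activity change below -70%; inconclusive means maximum activity change from -70% to -50%; inactive means maximum activity change above -50%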;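 further: thallium influx rate constant from kinetic fluorescence after stimulation buffer; on the % scale 0 is the no-effect control and ±100 the full control effect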
#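 FluxOr-based Tl+ influx in U2OS cells transduced with KCNH2 3.1 virus; rate constants normalized to DMSO controls.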
# hERG WT inh – blocks the wildtype human KCNH2 potassium channel | Q12809 | U2OS, BacMam KCNH2, thallium flux FluxOr; hits give low values | activity change, % at 1.84 µM | 0.37% of 340,000 active;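 active means maximum activity change below -70%; inconclusive means maximum activity change between -70% and -50%; inactive means maximum activity change above -50%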; further: on the % scale 0 is the no-effect control and ±100 the full control effect
#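 U2OS cells were transduced with wild-type KCNH2 virus (2.03 x 10^8 / mL) for 4 h at room temperature, then cultured overnight at 37 C. Thallium flux was read with FluxOr dye. Rate constants were normalized to DMSO controls.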
# KB-V1 cytotox – kills drug-selected multidrug resistant KB-V1 cells; KB-V1 MDR cells viability, CellTiter-Glo, 72 h; Potency, µM (titrated, usually from 46.1 µM), hits mostly cytotoxic; 3.4% of 400,000 active; further: potency means the concentration at half of the fitted maximal effect; on the % scale 0 is the no-effect control and ±100 the full control effect; nearly all actives have a fitted effect of over 60% in size
#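 KB-V1 cells (P-gp-expressing MDR subline of KB-3-1) in phenol-red-free DMEM with 10% FBS were exposed to library compounds over a concentration series for 72 h at 37 degrees C. Viability read by CellTiter-Glo luminescence; concentration-effect curves fitted after normalization.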
# MCF10A rerep – DNA re-replication induction in MCF 10a cells; MCF 10A DNA re-replication, Hoechst nuclear intensity, 48 h; Potency, µM (titrated, usually from 46.1 µM), without a hit: top-dose activity, positive = re-replication, hits mostly activators; 2.9% of 350,000 active; further: potency means the concentration at half of the fitted maximal effect; % of control where 0% means no effect; nearly all actives have a fitted effect of over 50% in size
# SW480 rereplic – DNA re-replication induction in SW480 cells; SW480 DNA re-replication, Hoechst DNA content imaging, 48 h; Potency, µM (series often up to 46.1 µM), without a hit: at the top dose re-replication activation, most hits filed as activators; 1.8% of 340,000 active; AID 624297; further: potency means the concentration at half of the fitted maximal effect; % of control where 0% means no effect; nearly all actives have a fitted effect of over 55% in size
#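 Cells (250 per well) received 23 nL compound or DMSO by pin tool and were kept 48 hr at 37 C, 5% CO2. Nuclei were then stained with Hoechst for 40 min and scanned for DNA content.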
# Starred values were filed as active, the others as inactive; i = inactive; u = inconclusive; x = no result given. In the library only some 7.6% were active in any assay of this set; here they are far more common. Unless noted, the call rests on the fitted dose curve; in most records, active means well fitted curve in the direction sought with a large enough effect; inconclusive means small, poorly fitted or top-dose-only effect, or another doubt; inactive means no such curve, though single readings can be large; an effect the other way counts as inactive or inconclusive.
SMILES,KB-3-1 cytotox,KCNH2 3.1 inh,hERG WT inh,KB-V1 cytotox,MCF10A rerep,SW480 rereplic
Cc1ccc(C(=O)OCC(=O)N2CCOCC2)cc1,i,u,-1.6,i,3.7%,-8.4%
COc1cccc(/C=C/C(=O)OCC(=O)N(C)CC(=O)Nc2ccccc2Cl)c1OC,i,-3.5,-1.1,i,5.6%,49.5%
Cn1cnnc1SCC(=O)NC1CCCCCC1,i,u,3.4,i,-0.1%,7.6%
CCOc1ccc(N(Cc2cc3cc(OC)ccc3[nH]c2=O)S(C)(=O)=O)cc1,i,7.5,-4.5,14.6µM*,-0.6%,-13.2%
O=C(COc1ccc(F)cc1)Nc1ccc(C(=O)OCc2cc(=O)n3nc(C4CC4)sc3n2)cc1,i,x,x,u,x,x
NNC(=O)c1nc[nH]c1C(=O)Nc1ccccc1,i,3.2,0.3,i,-0.1%,-1.3%
O=C(OCC(=O)N1CCOCC1)c1ccc(Br)cc1,i,9.9,-130.2*,u,1.6%,-8.1%
Cc1cc(C)nc(/N=C(\N)Nc2ccc(CC(=O)OC(C)C)cc2)n1,u,-21.3,39.2,i,u,0.9%
CC1CC(C)CN(C(=O)CSc2nc(Cc3cccs3)nc3ccccc23)C1 (stereo not given),i,-0.8,-2.4,u,26.3%,0.6%
COC(=O)c1ccc(C(=O)NC2CCCc3c2cnn3-c2ccc(C)c(C)c2)cc1 (stereo not given),1.64µM*,8.7,7.5,5.17µM*,2.31µM*,6.51µM*
Nc1nonc1-n1nnc(C(=O)N/N=C/c2ccc(Br)cc2)c1CSC1=NCCS1,u,-48.1,20.1,i,u,u
Cc1cc(C)c2oc(C(=O)Nc3c(C(=O)c4ccc(F)cc4)oc4ccccc34)cc(=O)c2c1,i,x,x,i,x,x
Cc1ccc(S(=O)(=O)Nc2ccc(OCC(=O)N3CCOCC3)cc2)c(C)c1NS(C)(=O)=O,u,-5.8,3.0,i,u,-29.9%
CCOC(=O)c1sc2nc(C3CC3)cc(-c3ccc(F)cc3)c2c1N,i,-1.0,0.6,14.6µM*,u,18.4µM*
CCC(C)(C)NC(=O)Cn1c(=O)ccc2cc(S(=O)(=O)N3CCC(C)CC3)ccc21,i,x,x,i,x,x
CC1CCN(C(=O)CSc2ccc(-c3ccc(F)cc3)nn2)CC1,u,6.9,7.8,16.4µM*,20.0%,-2.2%
CCCn1nnc(NC(=O)c2ccc(-c3cc(Cl)ccc3Cl)o2)n1,i,7.1,0.1,i,20.5%,3.4%
O=[N+]([O-])c1ccc(NC(=S)N2CCc3ccccc32)cc1,i,-23.0,-4.5,i,10.0%,1.8%
CN(C)CCCNC(=O)/C(=C/c1ccc(-c2ccc([N+](=O)[O-])cc2)o1)NC(=O)c1ccccc1,i,-99.1*,u,i,u,u
CS(=O)(=O)N(CC(=O)NCCSC1CCCCC1)c1cccc(F)c1,i,-8.7,-4.9,14.6µM*,u,-5.7%
Cc1nnn(C23C[C@@H]4C[C@@H](CC(C(=O)N5CCN(c6ccccc6)CC5)(C4)C2)C3)n1,i,1.1,4.1,u,7.0%,-14.3%
COCCNC(=O)C(OC(=O)CC1Sc2ccccc2NC1=O)c1ccncc1 (stereo not given),i,-16.4,-2.5,i,4.61µM*,3.66µM*
CCOC(=O)c1cn(CC(=O)Nc2ccc(CC)cc2)nn1,i,1.6,-207.9*,i,3.1%,6.4%
C=CCC[C@@H](Cc1ccc(F)cc1)C(=O)OC[C@@H]1CCCN1C(=O)[C@@H](CC=C)CC(=O)N[C@@H](CO)Cc1ccccc1,16.4µM*,-15.9,3.5,i,17.7%,9.6%
CCCOC(=O)C(C)n1cnc2sc(C)c(C)c2c1=O (stereo not given),i,7.8,2.7,i,-7.0%,0.0%
CN(CC(=O)Nc1ccc(Cl)c(C(F)(F)F)c1)C(=O)c1ccc(OCC2CCCO2)cc1 (stereo not given),u,3.0,3.7,7.31µM*,13.6%,11.5%
O=C(CCN1C(=O)/C(=C/c2ccccc2Cl)SC1=S)NCCCN1CCOCC1,14.6µM*,23.4,-4.7,i,-3.9%,u
COc1cc2ccccc2cc1C(=O)Nc1nnc(-c2ccncc2)o1,i,9.6,3.6,u,0.3%,-1.7%

# Screens as filed in PubChem.
